This is a sample that favours compounds with a hit; in the whole collection about 1.6% have one here.
KCNQ2 pot = potentiators of rat KCNQ2 potassium channel. O88943. CHO-K1 KCNQ2, FluxOR thallium flux fluorescence; stronger effect = higher value. B-score at 10 µM. 0.54% of 310,000 active. AID 2239;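 active = fluorescence ratio B-score at least 3 SD of library B-scores, with initial fluorescence B-score within 3 of them, cut at about 5.3 in these data; same plate scores as AID 2156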;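 also: B-score of peak minus minimum over baseline fluorescence ratio after K+ and Tl+ stimulus; positive B-score means potentiation of KCNQ2 with more thallium influx and brighter signal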
KCNQ2 inh = KCNQ2 (rat) channel inhibition. 1.1% of 310,000 active. O88943. B-score at 10 µM. CHO-K1 KCNQ2, FluxOR thallium flux, 20 min; stronger effect = lower value. AID 2156;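 active = fluorescence ratio B-score at most minus 3 library SDs, with starting brightness B-score within 2 library SDs, cut at about -5.5 in these data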
Kir21 confirm = confirmation of mouse Kir2.1 potassium channel inhibitors; shares compounds with KCNQ2 pot; Kir2.1-expressing cells, FluxOR thallium flux fluorescence; stronger effect = lower value; Tl flux remaining, % of negative control (stronger effect = lower value), % at 10 µM; 41% of 2,300 active; AID 2032;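 active = Primary-screen hit whose thallium flux fell at least 3 control SD below untreated wells in both duplicates, with normal baseline fluorescence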;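 also: 0% = blank wells without stimulus and 100% = stimulated no-compound controls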
Target sequence (P35561 whole entry, looked up): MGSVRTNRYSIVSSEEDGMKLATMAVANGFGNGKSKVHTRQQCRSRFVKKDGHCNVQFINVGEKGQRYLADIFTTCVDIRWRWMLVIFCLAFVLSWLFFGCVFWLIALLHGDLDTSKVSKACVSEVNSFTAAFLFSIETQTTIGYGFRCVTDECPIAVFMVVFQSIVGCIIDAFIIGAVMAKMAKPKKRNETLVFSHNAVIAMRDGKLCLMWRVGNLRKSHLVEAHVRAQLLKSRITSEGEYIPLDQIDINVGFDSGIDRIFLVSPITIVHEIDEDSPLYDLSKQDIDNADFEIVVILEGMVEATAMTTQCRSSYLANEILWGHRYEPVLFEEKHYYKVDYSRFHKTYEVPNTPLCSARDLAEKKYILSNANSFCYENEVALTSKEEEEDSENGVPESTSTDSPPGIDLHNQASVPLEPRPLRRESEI
HEK293 Tl flux = parental HEK293 activity in Kir2.1 inhibitor counter-screen; shares compounds with KCNQ2 pot; parental HEK293 cells, FluxOR thallium flux fluorescence; 0% = unstimulated blank wells; FluxOR signal as % of negative control (100 = no effect), % at 10 µM; 19% of 2,300 active;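 active = dye signal at least 3 control SD above or below untreated wells in both duplicates, raw fluorescence within 3, either direction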;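 also: percent is based on the flux ratio of peak minus minimum fluorescence over baseline F0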
CHO-K1 Tl ctr = counter-screen for KCNQ2 potentiators: effect in parental CHO-K1 cells. activity increase over 3SD of controls, % at 10 µM. FluxOR thallium flux fluorescence; zero = vehicle mean+3SD, 100% = vehicle-minus-blank window. shares compounds with KCNQ2 pot. 43% of 1,200 active;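 active = signal rise of at least 3 SD above the untreated control mean, in both duplicate wells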;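 also: counter screen of KCNQ2 potentiator hits so any rise reflects channel-independent effects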
KCNQ1 pot spec = human KCNQ1 counter-target activity of KCNQ2 potentiators | shares compounds with KCNQ2 pot | CHO KCNQ1 stable, FluxOR thallium flux fluorescence; beyond 3SD, as % of vehicle-control signal | activation over 3SD threshold, % at 10 µM | 28% of 1,200 active;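 active = fluorescence ratio rise of at least 3 SD of vehicle wells above their mean, in both replicate wells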;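 also: 0% = vehicle mean plus 3 SD and 100% = vehicle minus unstimulated blank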
KCNQ2 pot conf = rat KCNQ2 channel potentiator confirmation. shares compounds with KCNQ2 pot. CHO-KCNQ2 cells, FluxOR thallium flux fluorescence. potentiation, less the hit threshold, % at 10 µM. 68% of 1,200 active. AID 2287;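 active = fluorescence ratio rising 3 SD or more over the vehicle control mean in both replicates, plus primary screen hit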;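 also: peak minus minimum thallium fluorescence divided by baseline after K/Tl stimulus; 0% = vehicle mean plus 3 SD and 100% = vehicle minus unstimulated blank difference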
Kir2-1 sel = selectivity of KCNQ2 potentiators: effect on mouse Kir2.1; shares compounds with KCNQ2 pot; HEK293 Kir2.1, FluxOR thallium flux fluorescence; activity over 3SD threshold, % at 10 µM; 2% of 1,200 active;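 active = fluorescence ratio rise of at least 3 SD above the vehicle-control mean, seen in both replicates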;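 also: 0% = vehicle mean plus 3 SD and 100% = vehicle minus no-stimulus blank window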
KCNQ2 W236L pot = rat KCNQ2 W236L mutant potentiation by KCNQ2 potentiators; shares compounds with KCNQ2 pot; CHO KCNQ2-W236L, automated patch clamp current; current increase over 3SD of negative controls (%), stronger effect = higher value, % at 25 µM; 10% of 940 active; AID 2558;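 active = current increase at least 3 SD of the untreated controls above them in both duplicate recordings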
* hit, by the source's call.

`CCN(Cc1ccccc1)C(=S)NC(=O)c1ccccc1Br` gave KCNQ2 pot 8.6*, KCNQ2 inh inactive, Kir21 confirm inactive, HEK293 Tl flux 418%*, CHO-K1 Tl ctr -16, KCNQ1 pot spec 52*, KCNQ2 pot conf 46*, Kir2-1 sel -23 and KCNQ2 W236L pot inactive.
For CC1CCN(c2oc(-c3ccccc3Cl)nc2C#N)CC1 the results were KCNQ2 inh inactive.
Screening Cc1ccccc1NC1=C/C(=N\S(=O)(=O)c2ccc(C(=O)O)cc2)c2ccccc2C1=O returned KCNQ2 pot 7.2*, KCNQ2 inh inactive, Kir21 confirm inactive, HEK293 Tl flux inactive, CHO-K1 Tl ctr -10, KCNQ1 pot spec -14, KCNQ2 pot conf 8.9*, Kir2-1 sel -6 and KCNQ2 W236L pot 16%*.
CCN(CC)CCOC(=O)CCc1cccc2ccccc12 was read as KCNQ2 pot 2.1 and KCNQ2 inh inactive.
`CCC(C)N1C(=O)CCC1C(=O)N1CCN(c2ccc(F)cc2)CC1` (configuration not stated) gave KCNQ2 inh inactive.
For O=C(Nc1ncc2c(n1)-c1ccccc1CC2)c1ccccc1 the results were KCNQ2 pot 8.5*, KCNQ2 inh inactive, Kir21 confirm inactive, HEK293 Tl flux 73%*, CHO-K1 Tl ctr -6, KCNQ1 pot spec 73*, KCNQ2 pot conf 17*, Kir2-1 sel -50 and KCNQ2 W236L pot inactive.
C=CCn1c(SCc2ccc(C#N)cc2)nnc1-c1cccc(Cl)c1 was read as KCNQ2 inh inactive, Kir21 confirm 52%* and HEK293 Tl flux 72%*.
Cc1cccc(NC(=S)NC(=O)c2ccc(Br)o2)c1C was read as KCNQ2 pot 8.4*, KCNQ2 inh inactive, Kir21 confirm inactive, HEK293 Tl flux 148%*, CHO-K1 Tl ctr 47*, KCNQ1 pot spec -1, KCNQ2 pot conf 28*, Kir2-1 sel -21 and KCNQ2 W236L pot inactive.
`CC(C)c1ccc(/C=N/n2c(COc3ccccc3)n[nH]c2=S)cc1` gave KCNQ2 pot 7.7*, KCNQ2 inh inactive, Kir21 confirm inactive, HEK293 Tl flux inactive, CHO-K1 Tl ctr -3, KCNQ1 pot spec -45, KCNQ2 pot conf 9.0*, Kir2-1 sel -15 and KCNQ2 W236L pot inactive.
Screening Cc1ccccc1S(=O)(=O)Nc1ncnc2ccccc12 returned KCNQ2 inh inactive.
Screening O=C(CSc1nnc2n(C3CCCC3)c(=O)c3ccccc3n12)N1CCCCCC1 returned KCNQ2 pot 3.7 and KCNQ2 inh inactive.
`FC(F)(F)c1ccncc1-c1nnc(C2CCCCC2)o1` gave KCNQ2 pot 0.49 and KCNQ2 inh inactive.
Screening CC(NC(=O)/C(C#N)=C/c1ccc(OCC(=O)O)cc1)c1ccccc1 (configuration not stated) returned KCNQ2 inh inactive.
`CCCCNC(=O)c1ccccc1NS(=O)(=O)c1ccc2c(c1)OCCO2` gave KCNQ2 inh inactive.
`CCOC(=O)N1CCN(C(=O)c2cn(CC(C)C)c(=O)c3c2c2ccccc2n3C)CC1` gave KCNQ2 inh inactive.
For Cc1nc2c(S(=O)(=O)c3ccccc3)cnn2c(C)c1C the results were KCNQ2 pot 0.57 and KCNQ2 inh inactive.
Screening CC(CN1CCCC1)OC(=O)C(c1ccccc1)c1ccccc1 (configuration not stated) returned KCNQ2 inh inactive.
COc1ccc(NC(=O)CC23CC4CC(CC(Br)(C4)C2)C3)c(OC)c1 was read as KCNQ2 pot 16*, KCNQ2 inh inactive, Kir21 confirm inactive, HEK293 Tl flux inactive, CHO-K1 Tl ctr -1, KCNQ1 pot spec 2.8*, KCNQ2 pot conf 72*, Kir2-1 sel -30 and KCNQ2 W236L pot inactive.
For O=C(CN1CCN(c2ccccn2)CC1)Nc1cc(C(F)(F)F)ccc1Cl the results were KCNQ2 inh inactive.
For O=C(/C=C/c1ccccc1Cl)c1ccccc(=O)c1O the results were KCNQ2 pot 8.4*, KCNQ2 inh inactive, Kir21 confirm inactive, HEK293 Tl flux 153%*, CHO-K1 Tl ctr -4, KCNQ1 pot spec 4.1*, KCNQ2 pot conf -6 and Kir2-1 sel -45.
COc1ccc(-c2cn[nH]c2-c2ccc(O)cc2O)cc1 was read as KCNQ2 inh inactive.
CCOC(=O)c1nnc(-c2cccs2)nc1Oc1ccccc1C(=O)OC was read as KCNQ2 inh inactive.
CC1(C)C2CCC1(C)C(OC(=O)CNc1ccccc1)C2 (configuration not stated) was read as KCNQ2 inh inactive.
CCCOCc1ccc(O)c2ncccc12 was read as KCNQ2 pot 3.8 and KCNQ2 inh inactive.
Screening CC(C)C1Cc2c(sc(NC(=S)NC(=O)c3ccccc3)c2C#N)CO1 (configuration not stated) returned KCNQ2 pot 1.6 and KCNQ2 inh inactive.
Cc1ccc(S(=O)(=O)CC(O)COc2ccc(F)cc2Cl)c(C)c1 (configuration not stated) was read as KCNQ2 pot 0.26, KCNQ2 inh inactive, Kir21 confirm 52%* and HEK293 Tl flux inactive.
For O=C(COc1c(Br)cc(Br)cc1Br)N/N=C/c1ccco1 the results were KCNQ2 pot 6.3*, KCNQ2 inh inactive, Kir21 confirm inactive, HEK293 Tl flux inactive, CHO-K1 Tl ctr -3, KCNQ1 pot spec -8, KCNQ2 pot conf -4 and Kir2-1 sel -20.
For CC/C(=N/NC(=O)c1ccc2c(c1)OCO2)c1ccccc1O the results were KCNQ2 pot 7.9*, KCNQ2 inh inactive, Kir21 confirm inactive, HEK293 Tl flux inactive, CHO-K1 Tl ctr -12, KCNQ1 pot spec -20, KCNQ2 pot conf 16*, Kir2-1 sel -31 and KCNQ2 W236L pot inactive.
For COCCCN(C(=S)Nc1cc(Cl)cc(Cl)c1)C(C)c1ccncc1 (configuration not stated) the results were KCNQ2 pot 0.36 and KCNQ2 inh inactive.
`CC1=NN(C(=O)c2ccc(Cn3nc(C)c([N+](=O)[O-])c3C)cc2)C(O)(C(F)(F)F)C1` (configuration not stated) gave KCNQ2 pot 2.4 and KCNQ2 inh inactive.
Cn1c(NCc2cc(Br)ccc2O)nc2ccccc21 was read as KCNQ2 pot 0.81 and KCNQ2 inh inactive.
CCN(CC)c1ccc(/C=N/Nc2nc3ccccc3[nH]2)cc1 was read as KCNQ2 inh inactive.
`COc1ccc(OC)c(C(=O)c2coc3ccc(OCC(=O)O)cc23)c1` gave KCNQ2 pot 1.8 and KCNQ2 inh inactive.
